Laboratory results reported in PubChem BioAssay (NCATS).
Results filed as inconclusive are left out. A call without a number means that no potency is given here. Active and inactive are the calls of the source. Unless noted, calls come from the whole dose curve. *1 amine or outer side, *2 acyl side, *3 side chain or, on linkers, in order; H or OH if unused. Where a SMILES comes first, the peptide text is derived from it. Bridges are numbered along the chain shown (N, C = ends). [ ]: non-standard residue; d: D form. The star is where a group is joined. ξ: configuration not given here. X10 = NC1=NCCC(C(N[*:1])C(=O)[*:2])N1; ΔAla(3-NHCONH2) = NC(=O)NC=C(N)C(=O)O; ξβ3hOrn = NCCCC(N)CC(=O)*; Dap = NC[CH](N)C(=O)O

test system: not listed separately; experiment: Primary qHTS for small molecule stabilizers of the endoplasmic reticulum resident proteome: Secreted ER Calcium Modulated Protein (SERCaMP) assay (AID 1508630; active = well fitted curve in the direction sought with a large enough effect; an effect the other way counts as inactive or inconclusive); conditions: SH-SY5Y GLuc-SERCaMP (Gaussia luciferase released on ER calcium loss) secretion, thapsigargin, luminescence; series mostly up to 38.4 µM
Summary of the method: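 The SH-SY5Y reporter protocol was run at 3 concentrations up to 38.3 uM (primary) or 11 concentrations (follow-up): 16 h compound, 100 nM thapsigargin for 4 h, then extracellular luciferase luminescence.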

Question: Which Potency does the source give for `Cn1cnc2c(NCc3ccccc3)nc(NCCO)nc21` here?
Answer: inactive

Question: Which Potency does the source give for `Nc1ncnc2n[nH]c(Nc3ccc(F)cc3)c12` here?
Answer: inactive

Question: With `O=C1NC(=O)/C(=C/c2ccc3c(c2)OC(F)(F)O3)S1` as the molecule, how does the Potency read?
Answer: inactive

Question: For `C[N+](C)(C)CCO`, which Potency is on record?
Answer: inactive

test system: not listed separately; experiment: A High-Content qHTS Against Drug Library for the Identification of Small Molecules that Inhibit DYT1 Early Onset Primary Dystonia-Associated Cell Pathology (AID 1645839); conditions: HEK293 Flp-In EGFP-delE TorsinA, punctate imaging, 48 h; series mostly up to 46.1 µM
Summary of the method: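 Cells were seeded and left for 24 h, then dosed with compound alongside tetracycline induction of mutant EGFP-TorsinA. They were incubated for 48 h, fixed in 4% paraformaldehyde, permeabilized and imaged for mislocalization (%pathology) and cell count.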

Question: With `CC(NN)c1ccccc1` (stereo not drawn) as the molecule, how does the Potency read?
Answer: inactive

Question: With `Nc1nnnn1-c1ccccc1` as the molecule, how does the Potency read?
Answer: inactive

Question: With `CC(C)C(C)(C)C(C)(C)C(C)(C)S` as the molecule, how does the Potency read?
Answer: inactive

Question: For `Cc1ccc(O)cc1`, which Potency is on record?
Answer: inactive

Question: Which Potency does the source give for `Cc1ccc(-c2ccccc2C#N)cc1` here?
Answer: inactive

Question: With `CCCC(=O)c1cc(O)c(O)cc1O` as the molecule, how does the Potency read?
Answer: inactive

Question: Which Potency does the source give for `CC(=O)CC/C=C(\C)CC/C=C(\C)CC/C=C(\C)CCC=C(C)C` here?
Answer: inactive

Question: With `CC(C)(C)C(O)/C=C/c1ccc2c(c1)OCO2` (stereo not drawn) as the molecule, how does the Potency read?
Answer: inactive

Question: With `CN(C)CCN1CCN(c2cccc(Cl)c2)C1=O` as the molecule, how does the Potency read?
Answer: inactive

Question: Which Potency does the source give for `CCOC(=O)Oc1ccc(CCNC(=O)[C@H](CCSC)NC(C)=O)cc1OC(=O)OCC` here?
Answer: inactive

Question: With `CC(C)(C)c1cc(C=O)cc(C(C)(C)C)c1O` as the molecule, how does the Potency read?
Answer: inactive

Question: Which Potency does the source give for `COc1ccc(/C(C)=C/C(=O)O)c(OC)c1` here?
Answer: inactive

Question: With `CC(C)(C)C(=O)OCOC(=O)C1N2C(=O)CC2S(=O)(=O)C1(C)C` (stereo not drawn) as the molecule, how does the Potency read?
Answer: inactive

Question: Which Potency does the source give for `CCN1C(=O)c2ccccc2C1Nc1ccc(OCCN2CCCCC2)cc1` (stereo not drawn) here?
Answer: inactive

Question: With `N=C(N)c1ccc(OCCCOc2ccc(C(=N)N)cc2)cc1` as the molecule, how does the Potency read?
Answer: inactive

Question: With `C[N+]1(C)CCC(OC(=O)C(O)(c2ccccc2)C2CCCC2)C1` (stereo not drawn) as the molecule, how does the Potency read?
Answer: inactive

Question: Which Potency does the source give for `COC(=O)c1cc(Cl)ccc1NS(=O)(=O)C(F)(F)F` here?
Answer: inactive

Question: Which Potency does the source give for `CN(C)[C@@H]1C(=O)C(C(N)=O)=C(O)[C@@]2(O)C(=O)C3=C(O)c4c(O)cccc4C[C@H]3C[C@@H]12` here?
Answer: inactive

Question: For `CCCC(CCC)(C(=O)OCC)C(=O)OCC`, which Potency is on record?
Answer: inactive

Question: With `CCCCOCCOC(=O)c1cccnc1` as the molecule, how does the Potency read?
Answer: inactive

Question: For `CCOC(=O)c1cc(=O)c2c(OCC(COc3cccc4oc(C(=O)OCC)cc(=O)c34)OC(=O)[C@@H](N)CCCCN)cccc2o1`, which Potency is on record?
Answer: inactive

Question: For `Cc1ccc(C(=O)C(=O)O)cc1C`, which Potency is on record?
Answer: inactive

Question: With `CC(=O)N[C@@H](CCC(N)=O)C(=O)O` as the molecule, how does the Potency read?
Answer: inactive

Question: Which Potency does the source give for `N#C/C(=C1/SC[C@@H](c2ccc(Cl)cc2Cl)S1)n1ccnc1` here?
Answer: inactive

Question: For `c1ccc2occc2c1`, which Potency is on record?
Answer: inactive

Question: With `O=C(O)Cn1c(=O)n(Cc2ccc(Br)cc2F)c(=O)c2ccc(Cl)cc21` as the molecule, how does the Potency read?
Answer: inactive

Question: Which Potency does the source give for `Cc1[nH]cnc1-c1ccc(Cl)cc1` here?
Answer: inactive

Question: With `CC(C)NCCCC1(C(N)=O)c2ccccc2-c2ccccc21` as the molecule, how does the Potency read?
Answer: inactive

Question: With `O=C(c1ccccc1)c1ccccc1` as the molecule, how does the Potency read?
Answer: inactive

Question: With `c1ccc2c(c1)CCc1ccccc1N2` as the molecule, how does the Potency read?
Answer: inactive

Question: With `COc1c(N2C[C@@H]3CCCN[C@@H]3C2)c(F)cc2c(=O)c(C(=O)O)cn(C3CC3)c12` as the molecule, how does the Potency read?
Answer: inactive

Question: For `NCCCC(N)CC(=O)NCC1NC(=O)C(CO)NC(=O)C(N)CNC(=O)C(C2CCN=C(N)N2)NC(=O)C(=CNC(N)=O)NC1=O` (stereo not drawn) (H-[Dap]S[Dap](ξβ3hOrn)[ΔAla(3-NHCONH2)][X10]; lactam 1-C; configuration not given here), which % pathology change, negative = correction is on record?
Answer: -14.9% [at 0.369 µM] (inactive)

Question: With `CCOC(=O)c1ccc(OCCN2C[C@H](O)[C@@H](O)[C@H](O)[C@H]2CO)cc1` as the molecule, how does the Potency read?
Answer: inactive

biological target: Cytochrome P450 2D6 (Homo sapiens) (UniProt P10635); experiment: Cytochrome P450 family 2 subfamily D member 6 (CYP2D6) small molecule antagonists: luciferase biochemical (cell-free) qHTS assay (AID 1645840; active = well fitted curve in the direction sought with a large enough effect in the repeat runs; an effect the other way counts as inactive or inconclusive; note: nearly all actives have a fitted effect of over 55% in size; note: potency is the fitted concentration of half-maximal effect); conditions: P450-Glo CYP2D6 enzyme, luciferin luminescence, 1 h; series mostly up to 57.4 µM
Sequence (P10635 whole entry, looked up): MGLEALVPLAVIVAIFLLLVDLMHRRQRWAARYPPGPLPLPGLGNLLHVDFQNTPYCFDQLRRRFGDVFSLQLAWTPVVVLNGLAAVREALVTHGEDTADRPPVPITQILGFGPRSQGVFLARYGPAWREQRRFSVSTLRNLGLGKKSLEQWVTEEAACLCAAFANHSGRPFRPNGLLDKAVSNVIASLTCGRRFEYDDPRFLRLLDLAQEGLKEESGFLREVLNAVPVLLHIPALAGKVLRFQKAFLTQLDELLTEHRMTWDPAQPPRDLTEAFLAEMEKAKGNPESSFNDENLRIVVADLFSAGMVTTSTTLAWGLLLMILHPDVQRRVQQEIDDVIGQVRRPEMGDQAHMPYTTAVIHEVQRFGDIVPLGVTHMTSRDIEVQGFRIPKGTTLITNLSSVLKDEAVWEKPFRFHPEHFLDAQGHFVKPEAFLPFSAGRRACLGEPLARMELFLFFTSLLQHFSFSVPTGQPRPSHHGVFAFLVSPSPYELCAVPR
Summary of the method: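 P450-Glo CYP2D6 system: proluciferin substrate converted by enzyme to luciferin, read by luminescence proportional to activity. Enzyme-substrate mix with compound 10 min at room temperature, then NADPH regeneration 1 h before detection reagent.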

Question: For `Nc1nnnn1-c1ccccc1`, which Potency is on record?
Answer: inactive

Question: Which Potency does the source give for `CC(C)C(C)(C)C(C)(C)C(C)(C)S` here?
Answer: inactive

Question: With `Cc1ccc(-c2ccccc2C#N)cc1` as the molecule, how does the Potency read?
Answer: inactive

Question: Which Potency does the source give for `CCCC(=O)c1cc(O)c(O)cc1O` here?
Answer: 31.7 µM (active)

Question: Which Potency does the source give for `CC(=O)CC/C=C(\C)CC/C=C(\C)CC/C=C(\C)CCC=C(C)C` here?
Answer: inactive

Question: With `CC(C)(C)C(O)/C=C/c1ccc2c(c1)OCO2` (stereo not drawn) as the molecule, how does the Potency read?
Answer: 11 µM (active)

Question: With `CN(C)CCN1CCN(c2cccc(Cl)c2)C1=O` as the molecule, how does the Potency read?
Answer: 15.5 µM (active)

Question: For `CCOC(=O)Oc1ccc(CCNC(=O)[C@H](CCSC)NC(C)=O)cc1OC(=O)OCC`, which Potency is on record?
Answer: inactive

Question: With `COc1ccc(/C(C)=C/C(=O)O)c(OC)c1` as the molecule, how does the Potency read?
Answer: inactive

Question: With `N=C(N)c1ccc(OCCCOc2ccc(C(=N)N)cc2)cc1` as the molecule, how does the Potency read?
Answer: inactive

Question: With `COC(=O)c1cc(Cl)ccc1NS(=O)(=O)C(F)(F)F` as the molecule, how does the Potency read?
Answer: inactive

Question: With `CN(C)[C@@H]1C(=O)C(C(N)=O)=C(O)[C@@]2(O)C(=O)C3=C(O)c4c(O)cccc4C[C@H]3C[C@@H]12` as the molecule, how does the Potency read?
Answer: inactive

Question: With `CCCC(CCC)(C(=O)OCC)C(=O)OCC` as the molecule, how does the Potency read?
Answer: inactive

Question: With `CC(=O)N[C@@H](CCC(N)=O)C(=O)O` as the molecule, how does the Potency read?
Answer: inactive

Question: For `N#C/C(=C1/SC[C@@H](c2ccc(Cl)cc2Cl)S1)n1ccnc1`, which Potency is on record?
Answer: 0.0871 µM (active)

Question: Which Potency does the source give for `O=C(O)Cn1c(=O)n(Cc2ccc(Br)cc2F)c(=O)c2ccc(Cl)cc21` here?
Answer: inactive

Question: Which Potency does the source give for `Cc1[nH]cnc1-c1ccc(Cl)cc1` here?
Answer: 17.4 µM (active)

Question: For `CC(C)NCCCC1(C(N)=O)c2ccccc2-c2ccccc21`, which Potency is on record?
Answer: 3.89 µM (active)

Question: Which Potency does the source give for `COc1c(N2C[C@@H]3CCCN[C@@H]3C2)c(F)cc2c(=O)c(C(=O)O)cn(C3CC3)c12` here?
Answer: inactive

Question: With `NCCCC(N)CC(=O)NCC1NC(=O)C(CO)NC(=O)C(N)CNC(=O)C(C2CCN=C(N)N2)NC(=O)C(=CNC(N)=O)NC1=O` (stereo not drawn) (H-[Dap]S[Dap](ξβ3hOrn)[ΔAla(3-NHCONH2)][X10]; lactam 1-C; configuration not given here) as the molecule, how does the activity change, negative = inhibition read?
Answer: 0.741% [at 0.91 µM] (inactive)

Question: Which Potency does the source give for `CCOC(=O)c1ccc(OCCN2C[C@H](O)[C@@H](O)[C@H](O)[C@H]2CO)cc1` here?
Answer: inactive
